Source: PubChem (National Center for Advancing Translational Sciences (NCATS))
An excerpt weighted towards active compounds, which were near 0.63% of everything screened.
ASM inhibitor: Inhibitors of Secretory Acid Sphingomyelinase (S-ASM): qHTS; Sphingomyelin phosphodiesterase (Homo sapiens), P17405; placental ASM, HMU-PC fluorogenic substrate, 60 min; Potency, µM (highest dose often 57.5 µM), for the others: top-dose activity change, negative = inhibition, hits mostly inhibitors; 340,000 compounds, 0.006% hits; AID 504937, 2011; active means well fitted inhibition curve with a large enough effect; inconclusive means small, poorly fitted or top-dose-only effect; inactive means no such curve, though single readings can be large or run the other way; further: potency means the concentration at half of the fitted maximal effect
Target sequence (P17405 47-631 limits assumed): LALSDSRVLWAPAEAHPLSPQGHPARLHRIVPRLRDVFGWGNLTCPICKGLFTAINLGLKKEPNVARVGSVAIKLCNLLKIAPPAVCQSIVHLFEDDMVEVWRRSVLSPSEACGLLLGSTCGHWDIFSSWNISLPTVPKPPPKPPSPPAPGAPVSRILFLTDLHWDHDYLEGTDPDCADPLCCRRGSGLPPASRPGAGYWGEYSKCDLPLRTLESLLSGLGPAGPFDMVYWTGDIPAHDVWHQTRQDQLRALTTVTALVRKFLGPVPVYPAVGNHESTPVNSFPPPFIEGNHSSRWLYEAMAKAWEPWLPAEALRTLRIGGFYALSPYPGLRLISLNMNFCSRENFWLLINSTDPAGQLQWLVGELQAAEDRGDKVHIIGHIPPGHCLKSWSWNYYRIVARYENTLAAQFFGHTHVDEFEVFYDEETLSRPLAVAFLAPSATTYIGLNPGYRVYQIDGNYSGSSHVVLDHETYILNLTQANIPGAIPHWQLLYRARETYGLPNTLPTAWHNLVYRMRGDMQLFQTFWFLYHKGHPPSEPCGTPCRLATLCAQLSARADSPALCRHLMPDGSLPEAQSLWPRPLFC
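qHTS format. ASM enzyme prepared from human placenta hydrolyses the fluorogenic substrate HMU-PC0 (9 uM final) over 60 min at 37 °C after a 10 min compound preincubation.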
gsp agonist: qHTS for Agonist of gsp, the Etiologic Mutation Responsible for Fibrous Dysplasia/McCune-Albright Syndrome: qHTS. gsp mutant cells, cAMP HTRF, 30 min. Potency, µM (titrated, usually from 76.9 µM), for the others: top-dose activation (cAMP increase), most hits filed as activators. 340,000 compounds, 0.13% hits; active means well fitted activation curve with a large enough effect; inconclusive means small, poorly fitted or top-dose-only effect, or another doubt; inactive means no such curve, though single readings can be large or run the other way; cell line not stated here;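 further: phosphodiesterase inhibitor Ro 20-1724 added with compounds to block cAMP breakdown; potency means the concentration at half of the fitted maximal effect; nearly all actives have a fitted effect of over 60% in size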
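Cells stably selected in G418 were plated at 2000/well, grown 16-24 hr, then given compounds in DMSO with the PDE inhibitor […] (300 uM solution added) for 30 min at 37C; cAMP was read by HTRF.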
gsp antagonist: qHTS for Antagonists of gsp, the Etiologic Mutation Responsible for Fibrous Dysplasia/McCune-Albright Syndrome: qHTS. gsp-mutant cells, cAMP HTRF, 30 min. Potency, µM (highest dose often 76.9 µM), for the others: at the top dose activity change, negative = inhibition, hits mostly inhibitors. 340,000 compounds, 0.4% hits; calls by dose curve; cell line not stated here;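 further: intracellular cAMP measured with PDE inhibitor Ro 20-1724 present during compound exposure; potency means the concentration at half of the fitted maximal effect; on the % scale 0 is the no-effect control and ±100 the full control effect; nearly all actives have a fitted effect of over 65% in size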
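HTRF cAMP read-out (cAMP-d2 plus anti-cAMP antibody-K in lysis buffer, 30 min RT). Before lysis, cells are exposed to compounds with […] for 30 min at 37C in DPBS containing Ca/Mg, BSA and Tween 20.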
TSHR antag: Antagonists of the Thyroid Stimulating Hormone Receptor: HTS campaign; Thyrotropin receptor (Homo sapiens), P16473; activity change, negative = inhibition, % at 11.5 µM; 330,000 compounds, 0.2% hits; TSHR-expressing cells, TSH-stimulated cAMP HTRF, 2 h; hits give low values; AID 504810, 2011;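 active means activity change below a set negative limit, meaning inhibition stronger than a set level, cut at about -70% in these data; inconclusive means activity change between two set negative limits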; further: on the % scale 0 is the no-effect control and ±100 the full control effect
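TSHR-expressing cells, 200/well, pre-treated with compound, then stimulated with EC80 TSH (4nM final) for 2 hours at 37 deg C. cAMP measured by competitive HTRF: anti-cAMP cryptate antibody in lysis buffer plus cAMP-d2, read after 30 minutes at room temperature.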
Numbers without * were called inactive; [ ] = remark or other dose.

Screening O=C(NC(Nc1ncc(S(=O)(=O)c2ccc([N+](=O)[O-])cc2)s1)(C(F)(F)F)C(F)(F)F)c1ccc(Cl)cc1 returned ASM inhibitor -6%, gsp agonist 4%[15.4 µM], gsp antagonist 35µM* and TSHR antag -40.
`COc1ccccc1CCC(=O)OCC(=O)c1c(N)n(CC(C)C)c(=O)n(C)c1=O` gave gsp agonist -25%, gsp antagonist -46% and TSHR antag -33.
`COc1ccccc1NC(=O)NNC(=O)c1ccncc1` gave ASM inhibitor 1%, gsp agonist 26% and gsp antagonist 7%.
Screening CCn1c(Cl)c(C=O)s/c1=N\S(=O)(=O)c1ccccc1 returned ASM inhibitor 3%, gsp agonist inconclusive, gsp antagonist -26% and TSHR antag -98*.
Screening CC(NC(=O)c1ccco1)C(=O)N1CCN(c2cccc(Cl)c2)CC1 (stereo unspecified) returned ASM inhibitor -2%, gsp agonist inconclusive, gsp antagonist -3% and TSHR antag 4.
COCCNC(=O)CN1C(=O)c2cccc3cccc1c23 was read as ASM inhibitor 30%, gsp agonist 0%[15.4 µM], gsp antagonist 3% and TSHR antag -127*.
`Cc1ccc(C(=O)Nc2scc(-c3ccccc3)c2C(=O)O)cc1` gave ASM inhibitor 22%, gsp agonist -2%[15.4 µM] and gsp antagonist -27%.
COc1cc(C(=O)NCC2(c3ccccc3)CCCC2)cc(OC)c1OC was read as ASM inhibitor 0%, gsp agonist -22%, gsp antagonist -8% and TSHR antag -9.
For CC(NC(=O)c1cc(COc2ccc3ncccc3c2)on1)c1ccc(F)cc1 (stereo unspecified) the results were ASM inhibitor -7%, gsp agonist -6%, gsp antagonist 28µM* and TSHR antag -27.
Screening O=c1oc2ccccc2cc1-c1csc(NN=C2CCCC2)n1 returned ASM inhibitor 7%, gsp agonist -21%, gsp antagonist -28% and TSHR antag 6.
Fc1ccccc1-c1ccc(/C=N/Nc2nc3ccccc3[nH]2)o1 was read as ASM inhibitor 88%, gsp agonist -27%, gsp antagonist 40µM* and TSHR antag -1.
For Cc1ccc(OCCC(=O)OCC(=O)Nc2ccc3c(c2)OCO3)cc1 the results were ASM inhibitor -5%, gsp agonist 6%[15.4 µM], gsp antagonist 3% and TSHR antag 1.
Screening CC1CCCC(C)N1C(=O)Cn1nnc(-c2ccccc2)n1 (stereo unspecified) returned ASM inhibitor -2%, gsp agonist 16µM*, gsp antagonist 4% and TSHR antag -4.
`Cc1c(/C=N/n2cnnc2)c2ccccc2n1CCOc1ccc(Cl)cc1` gave ASM inhibitor 35µM*, gsp agonist -19%, gsp antagonist 3% and TSHR antag -4.
`COc1ccc(OC)c(-n2nnnc2SCC(=O)Nc2ccc(C(=O)N3CCCCC3)cc2)c1` gave ASM inhibitor -2%, gsp agonist -40%, gsp antagonist inconclusive and TSHR antag -11.
`Cc1ccc(C(=O)NCC(C)(C)N2CCOCC2)s1` gave ASM inhibitor 0%, gsp agonist 6%, gsp antagonist 6% and TSHR antag -10.
For COc1cccc(Cn2ncc3c4sc(B(O)O)cc4n(C)c3c2=O)c1 the results were TSHR antag -14.
`O=C(N1CCN(c2cccc(Cl)c2)CC1)C1(c2cccs2)CCOCC1` gave ASM inhibitor 0%, gsp agonist 10%, gsp antagonist inconclusive and TSHR antag -3.
`Cc1ccc2[nH]c(=S)cc(C)c2c1` gave ASM inhibitor 0%, gsp agonist 26%, gsp antagonist 0% and TSHR antag 12.
`CC(C)(C)C(=O)Nc1scc(-c2ccc(-c3ccccc3)cc2)c1C(=O)O` gave ASM inhibitor -1%, gsp agonist -79%, gsp antagonist 35µM* and TSHR antag -50.
Screening O=C(NCc1ccncc1)C(=O)Nc1nc(C23CC4CC(CC(C4)C2)C3)cs1 returned ASM inhibitor -2%, gsp agonist -6%, gsp antagonist 45µM* and TSHR antag -5.
Nc1ccc2c(Cl)cc(Cl)cc2c1 was read as gsp agonist -4%.
CCOc1ccc(/C=N/NC(=O)c2ccc(O)cc2)cc1CN1CC2CC(C1)c1cccc(=O)n1C2 (stereo unspecified) was read as ASM inhibitor -2%, gsp antagonist 40µM* and TSHR antag 14.
Screening O=C(CCC(=O)Nc1ccc(Cl)cc1)N/N=C/c1ccc2c(c1)OCO2 returned ASM inhibitor -1%, gsp agonist 14%, gsp antagonist 3% and TSHR antag -72*.
Screening Cn1cc(CNCc2cnc3ccccn23)c(-c2ccc(Oc3ccccc3)cc2)n1 returned ASM inhibitor -1%, gsp agonist 26%, gsp antagonist -17% and TSHR antag -1.
Screening C=CCSC1=Nc2sccc2C2=NC(=O)CN12 returned ASM inhibitor 2%, gsp agonist 20µM*, gsp antagonist 15% and TSHR antag -15.
Screening CCCN(CC(=O)Nc1cccc(S(N)(=O)=O)c1)CC(=O)Nc1ccc(F)c(F)c1F returned ASM inhibitor -2%, gsp agonist -58%, gsp antagonist 3% and TSHR antag -2.
Screening Cc1ccc(C)c(N2CCN(C(=O)C34CC5CC(C3)CC(n3nnc(C)n3)(C5)C4)CC2)c1 returned ASM inhibitor -3%, gsp agonist -3%[15.4 µM], gsp antagonist 40µM* and TSHR antag -27.
For COc1cccc(OC)c1C(=O)Nc1ccc2c(c1)N(S(=O)(=O)c1cccs1)CCC2 the results were ASM inhibitor -1%, gsp agonist 21%, gsp antagonist -24% and TSHR antag -112*.
`CC1(C)CC(=O)C2=C(C1)NC1=C(C(=O)c3ccccc31)C2c1ccccc1` (stereo unspecified) gave ASM inhibitor -26%, gsp agonist inconclusive, gsp antagonist -22% and TSHR antag -14.
For Cc1ccc(-n2[nH]c(C)c(/C=N/Nc3ccc([N+](=O)[O-])cc3[N+](=O)[O-])c2=O)cc1 the results were ASM inhibitor -1%, gsp agonist inconclusive, gsp antagonist 32µM* and TSHR antag inconclusive.
For N#Cc1c(N2CCSCC2)nsc1-c1ccccc1Cl the results were ASM inhibitor -2%, gsp agonist 16µM*, gsp antagonist -8% and TSHR antag -1.
